Data: the OligoGym collection

Each sequence was assayed against SQRDL (assay: pooled miR-30 sensor sort-seq; sequence = guide strand). Conditions: shRNA.
Also: reference of the scale not given here.

| Sequence | sensor-assay potency score (higher = more potent) |
| --- | --- |
| ATAATTACAGAAATTGTCCTAT | 0.475 |
| ATAGGTTCCAAGTCCTTCGTGC | 0.618 |
| TTTGGCACCAGCACCCACCAGT | -0.354 |
| AATCTTCTCATAGTCCAGCTGG | -0.573 |
| TAACTGAATAATTCGACCCTAT | -0.071 |
| TTAACTGAATAATTCGACCCTA | 0.0839 |
| TTGGTCACCATTACCCATCAAG | -1.14 |
| TTCTTTATCCACATCCACCCAA | -0.645 |
| TTTCTTGTAGTTAACAGTGAGG | -0.847 |
| TTTAATCTTCTCATAGTCCAGC | 0.0208 |
| TTTCATATGAAATCACTTGGGT | 0.204 |

Each sequence was assayed against SRCAP in the same assay as above. Conditions: shRNA.

| Sequence | sensor-assay potency score (higher = more potent) |
| --- | --- |
| TTGTTCTTCAACTTCAATCGTT | 0.0088 |
| TAGACCTTCATTATACTCTTGG | 0.352 |
| TTCACCACCACCACTGTCCGGC | 0.285 |
| TGTTCTTCAACTTCAATCGTTT | -0.243 |
| TCAACATCCACCTTAACTCGGC | 0.0488 |
| AACTCTAGTAGATCCATCCAGG | -0.807 |
| TTGCTTGAATTGCACCACCTTC | -1.29 |
| TTTATCTCCAACACCTGAGGGG | 0.481 |
| TATAGTATCCTCTTCATCCTCC | 0.687 |
| TTCCACTTGCTCTTCTGCCTGT | 0.497 |
| TAGAGGACACAGGACTAGCAAG | -1.62 |
| TTAATGACAATGTCTGAGTTGG | 0.105 |

Each sequence was assayed against SRCRB4D in the same assay as above. Conditions: shRNA.

| Sequence | sensor-assay potency score (higher = more potent) |
| --- | --- |
| TTCGCAGTGCACGTTGTCCAGC | -0.781 |
| TTCATCACACAGGACAGCCACA | -1.36 |
| TCTACTGGTTAACATCTTCCTT | -0.575 |
| TGCTCTACTGGTTAACATCTTC | -0.561 |
| TTTTCCATTCGGCAGTGTCGTA | -1.69 |
| TTGACCAGACGTAGATGCCCGT | -0.902 |
| TTAACATCTTCCTTGTTGGGGG | 0.296 |
| TTGTCCAGCAGGATGTGTCCGG | -0.554 |
| TAACATCTTCCTTGTTGGGGGC | -0.0485 |
| TACACGTCCCTCGCATCGGTGG | -1.14 |
| TCGTAGGAGGTGCTCTACTGGT | -1.24 |
| TTGGCGTCCACCACGTCCCAGT | -1.07 |

Each sequence was assayed against SRC in the same assay as above. Conditions: shRNA.

| Sequence | sensor-assay potency score (higher = more potent) |
| --- | --- |
| TTTCGTGGTCTCACTTTCTCGC | 0.127 |
| TCTGTGTTGTTGACAATCTGGA | 0.0722 |
| TCGTGGTCTCACTTTCTCGCAC | -0.731 |
| TCTCGCACGAGGAAGGTCCCTC | -0.579 |
| TCATTGTCTTCAATGAGCCGAG | -0.463 |
